An excerpt weighted towards active compounds, which were near 4.6% of everything screened.
tim23-1 inh – growth inhibitors of tim23-1 mutant yeast; S. cerevisiae tim23-1 growth, BacTiter-Glo luminescence, 24 h; inhibition, % at 20 µM; 1.3% of 330,000 active;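 active = growth inhibition of the mutant yeast at or above 50%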;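 note: temperature-sensitive mutant grown at 25 °C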
SKKanGAS inh – SKKanGAS growth inhibition; 1.3% of 300,000 active; S. pyogenes SKKanGAS, kanamycin growth, BacTiter-Glo, 6 h; inhibition, % at 7.5 µM;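 active = mean replicate score, as percent of positive control median, at least 50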;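 note: strain carries kanamycin resistance gene driven by streptokinase promoter and grows in 40 µg/ml kanamycin; loss of luminescence reflects streptokinase promoter inhibition or plain growth inhibition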
V-ATPase pHluor – regulators of yeast V-ATPase proton transport | 0.37% of 350,000 active | AID 504577 | S. cerevisiae, pHLuorin cytosolic pH fluorescence | response, % at 10 µM; in the data active = response mostly above about 7.3%, no sharp cut-off; inactive = mostly below about 5.4%; note: actives read high
PfHsp90 set2 – inhibits growth of yeast expressing Plasmodium falciparum Hsp90. inhibition, % at 9.4 µM. 0.32% of 310,000 active. S. cerevisiae expressing PfHsp90, BacTiter-Glo ATP, 48 h; yeast lacking PDR1 and PDR3 efflux regulators;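 active = every replicate shows inhibition above about 80%, whatever the replicate mean, limit read from the data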
TIM10 inh – growth inhibitors of TIM10 yeast strain; S. cerevisiae TIM10 strain growth, BacTiter-Glo luminescence, 24 h; inhibition, % at 10 µM; 1.4% of 330,000 active;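 active = inhibition of 40% or more at the single tested concentration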;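 note: wild-type TIM10 isogenic control strain grown at permissive 25 °C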
tim10-1 inh – growth inhibitors of tim10-1 mutant yeast. S. cerevisiae tim10-1 ts strain growth, BacTiter-Glo, 24 h. inhibition, % at 20 µM. 2.2% of 330,000 active;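 active = inhibition of at least 40%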;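 note: mutant grown at 25 °C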
tim10 confirm – confirmation of TIM10 yeast growth inhibitors; shares compounds with TIM10 inh; S. cerevisiae tim10 strain growth, BacTiter-Glo luminescence, 24 h; inhibition, % at 10 µM; 63% of 4,600 active; AID 463215;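 active = inhibition of yeast growth at or above a set limit in either of two replicates at 10 µM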; note: this counterscreen used the strain with wild-type TIM10
Numbers stand for hits; i = inactive; nt = not tested or not shown.

SMILES	tim23-1 inh	SKKanGAS inh	V-ATPase pHluor	PfHsp90 set2	TIM10 inh	tim10-1 inh	tim10 confirm
Fc1ccc(NC(=S)NN=C2CCCCCC2)cc1	i	i	i	i	44.7	i	i
O=C(Nc1ccc(OC(F)(F)F)cc1)Nc1cccc([N+](=O)[O-])c1	i	i	i	i	44.5	i	34.2
CN(c1ccccc1)C(c1ccc(F)cc1)c1nnnn1C1CCCC1 (stereo not drawn)	i	i	i	nt	45.4	i	31.4
Cc1cc(C(=O)Nc2ccc3ccccc3c2)oc1C	i	i	i	i	i	i	nt
Cc1ccccc1OCC(=O)Nc1ccncc1	i	i	i	i	i	i	nt
COc1ccc(NC(=O)N2CCN(c3nc(-c4cccc(OC)c4)cs3)CC2)cc1	i	i	i	i	40.2	i	29.1
Clc1ccc2[nH]cc(-c3nnnn3-c3ccccc3)c2c1	i	i	i	nt	42	i	i
Cc1cnc(C(=O)OC(C(=O)Nc2cc(C(F)(F)F)ccc2Cl)c2ccccc2)cn1 (stereo not drawn)	i	i	i	i	97.6	i	i
CCc1ccc(OCC(=O)Oc2ccc([N+](=O)[O-])cc2)cc1	i	i	i	i	i	i	nt
O=S(=O)(Cc1ccccc1)NCCc1cccc(Cl)c1	i	i	i	i	i	i	nt
CC(C)(C)c1ccc(S(=O)(=O)N2CCN(C(=O)C3CCC3)CC2)cc1	i	i	i	i	i	i	nt
CCc1ccc(C(=O)NNC(=O)c2cccc(N3C(=O)CCC3=O)c2)cc1	i	i	i	i	i	i	nt
Cc1ccc2nc(Cl)c(CN(C(=O)c3cnccn3)C3CCCCC3)cc2c1	i	i	i	i	41	i	28
Nn1cnc2scc(-c3cccs3)c2c1=O	i	i	i	i	i	i	nt
CC(=O)N1CCN(c2cc(N3CCCC3)c(F)cc2[N+](=O)[O-])CC1	i	i	i	nt	i	i	nt
COc1cccc(C2NC(=O)NC(C)=C2C(=O)Nc2cccc(C)c2C)c1 (stereo not drawn)	i	i	i	i	i	i	nt
COc1cc(Cl)ccc1OCc1cc(C(=O)N2CCN(c3ccccn3)CC2)no1	i	i	i	i	55.2	i	68.2
CCC/C=C/c1ccc(CN2C(CC(C)C)C(=O)N(Cc3cn(Cc4ccco4)nn3)CCS2(=O)=O)cc1 (stereo not drawn)	nt	nt	i	nt	nt	nt	nt
Cc1nc2oc3c(NCc4ccccc4)ncnc3c2c2c1COC(C)(C)C2	i	i	i	i	40.5	i	i
CCOC(=O)C1CCN(C(=O)c2sc3ncnc(N4CCC(C)CC4)c3c2C)CC1	i	i	i	i	40.8	i	i
Cc1cc(NC(=O)Cc2ccccc2[N+](=O)[O-])no1	i	i	i	i	i	i	nt
O=C(/C=C/Nc1ccccc1)c1ccccc1	i	i	i	i	i	i	nt
N=C1N(/N=C/c2ccccc2)C(=Nc2ccccc2)C(=S)N1c1ccccc1	i	i	i	i	57	i	35
Cc1ccc2nc(N(CCCN(C)C)C(=O)c3ccc(S(=O)(=O)N4CCc5ccccc5C4)cc3)sc2c1	i	i	i	i	44.9	i	i
Cc1noc2ncnc(N3CCCC3)c12	i	i	i	i	i	i	nt
SMILES	tim23-1 inh	SKKanGAS inh	V-ATPase pHluor	PfHsp90 set2	TIM10 inh	tim10-1 inh	tim10 confirm
Cc1cc(C)c(NC(=S)NCCCSC2CCCCC2)c(C)c1	i	i	i	i	42	i	i
COc1ccc(CN=Cc2[nH]c3ccc(Br)c(Cl)c3c2O)cc1	i	i	i	i	41	i	i
CCN(CC)CCN(C)C1CCC(c2ccccc2)CC1 (stereo not drawn)	nt	nt	i	i	nt	nt	nt
Cc1cc(Sc2ncnc(N)c2[N+](=O)[O-])ncn1	i	i	i	i	42.4	i	i
CC(C)(C)c1ccc(C(=O)NCCC(=O)Nc2cc(Cl)ccc2N2CCOCC2)cc1	i	nt	i	nt	i	i	nt
CCOC(=O)c1c(C)[nH]c(C(=O)C(C)OC(=O)c2cnc(C)cn2)c1C (stereo not drawn)	i	nt	i	i	i	i	nt
COc1cccc2ccc(CC(O)(c3ccccc3)c3ccccc3)nc12	nt	nt	i	nt	nt	nt	nt
COc1ccc(C=NNc2nc3ccccc3s2)cc1	nt	nt	i	i	nt	nt	nt
COc1ccccc1N1CCN(C(=O)c2cc(-c3cccc(Cl)c3)on2)CC1	i	i	i	i	42.7	i	30.6
CC(C)(C)c1nc(NC(=O)Nc2ccccc2)sc1Br	i	67.8	i	i	49.0	i	48.7
CCCC[C@@H]1CNC(=S)N1CCCC	i	i	i	i	i	i	nt
C/C(CC1CC(COCC(C)C)OC1=O)=N\NC(N)=S (stereo not drawn)	i	i	i	i	96.4	i	i
Cc1ccc(Sc2ncccc2[N+](=O)[O-])cc1	i	i	i	i	i	i	nt
Cc1cc(NS(=O)(=O)c2ccc(NC(=O)c3cnc(Cl)c(Cl)c3)cc2)nc(C)n1	i	nt	i	nt	i	i	nt
CC1CCN(C(=O)c2ccc(NC3=C(Cl)C(=O)N(Cc4ccccc4)C3=O)cc2)CC1	i	nt	i	nt	41	i	42
CC1CCN(c2ccccc2NC(=O)c2ccc([N+](=O)[O-])o2)CC1	i	i	i	i	i	i	nt
Cc1ccc(-n2nnc3c(=O)oc4ccccc4c32)cc1	i	i	i	i	77	i	91
CC(C)(C)n1ncc2c(=O)n(Cc3cccc(Cn4cnc5c(cnn5C(C)(C)C)c4=O)c3F)cnc21	i	nt	i	i	i	i	nt
CN1CCN(c2nc(-c3ccc(Cl)cc3)nc3ccccc23)CC1	i	i	i	i	41	i	i
CCOC(=O)N1CCN(C(=O)c2ccc3c(c2)N=C(CC)c2cc(C)ccc2S3)CC1	i	i	i	i	40	i	i
O=C(Oc1cc2oc(=O)c3c(c2cc1Cl)CCCC3)c1ccco1	i	i	i	i	50.7	i	32.2
N#C/C(=C\c1cccn1-c1ccccc1)C(=O)NC1CCCCC1	i	i	i	i	i	i	nt
O=S(=O)(Nc1ccc(-n2cccc2)cc1)c1ccc(Cl)c(Cl)c1	i	49.8	i	i	45.2	i	40.5
CS(=O)(=O)n1nc(OC(=O)c2cccs2)cc1N	i	i	i	i	i	i	nt
O=C(Nc1ccc(S(=O)(=O)N2CCCCCC2)cc1)c1ccco1	i	i	i	nt	48	i	i
Cn1c(NCc2ccccc2)nc2c1c(=O)n(Cc1ccc(Br)cc1)c(=O)n2C	i	i	i	i	i	i	nt
